Assay outcomes: PubChem BioAssay, DiRusso Lab, Biochemistry Department, University of Nebraska
Algae TAG accum: algal TAG accumulation induction. Chlamydomonas reinhardtii TAG, Nile Red fluorescence, 72 h. calls only at 10 µM (by protocol). 44,000 tested, 0.84% active. AID 1159537; call rule not given here;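 note: hits raise Nile Red signal meaning more stored TAG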
Numbers without * were called inactive; i = inactive; + = active, no number. This is one part of a sample in which hits are shown more often than they occur.

SMILES	Algae TAG accum
O=C(NCc1cnc(-c2ccccc2)s1)c1ccc([N+](=O)[O-])cc1	i
O=C(c1ccccc1)N1CCN(C(=O)c2ccc(Cl)cc2Cl)CC1	i
COc1cc(CO)ccc1OCc1ccc(Cl)cc1	i
Cc1c(C(=O)Nc2ccccc2C(=O)NCc2ccccc2)cccc1[N+](=O)[O-]	+
C=CCc1ccccc1OCC(O)CN(C)C1CCCCC1 (stereo not given)	+
CC(C)(C)N1C(=O)c2ccc(C(=O)NC3CCCCC3)cc2C1=O	i
C1=CC2CC1CC2CN1CCN(Cc2ccccn2)CC1 (stereo not given)	i
CC(NC(=O)CCSc1ccccc1)c1ccccc1 (stereo not given)	i
O=C(c1cccs1)n1nnc2ccccc21	i
CNCC(=O)NC12CC3CC(CC(C3)C1)C2	i
CCOc1ccc(C2=CSC3=NCCN23)cc1	+
COc1ccccc1NC(=O)c1cc(Cl)c(OC)c(Cl)c1	i
COc1ccc(CNCc2ccc(C)cc2)c(OC)c1	+
CC1(C)C(=O)N(O)C(C)(C)C(=O)N1O	i
O=C(Nc1ccccc1C(=O)Nc1ccc(Cl)cc1Cl)c1ccco1	i
O=C(Nc1ccccc1O)c1ccc([N+](=O)[O-])cc1	i
COc1ccc(N2CCN(C(=O)COc3ccc(Cl)cc3)CC2)cc1	i
Nn1c(SCc2nc3ccccc3[nH]2)nnc1-c1ccncc1	i
COc1cc(OC)c(OC)cc1CN1CCN(c2cc(C)ccc2C)CC1	i
Cc1ccc(OCC(=O)Nc2ccc(C(=O)Nc3nccs3)cc2)cc1C	i
O=C1CCC(=O)N1c1cccc(-c2nc3cc(Cl)ccc3o2)c1	i
COc1ccc(OCCCCN2CCCCC2)cc1	i
O=C(c1ccc([N+](=O)[O-])cc1)N1CCN(CC2CC3C=CC2C3)CC1 (stereo not given)	+
C=CCc1cc(OC)ccc1OCCOCCN1CCN(C)CC1	i
CC1CCCC(NCC(C)(C)CN(C)C)C1 (stereo not given)	i
SMILES	Algae TAG accum
Cc1cc(C)c(OCCCN2CCCC2)c(C)c1	i
Cc1cc(C)n(C(=O)c2ccc(Br)cc2)n1	i
COc1ccc(-c2nc3c4c5c(sc4ncn3n2)CCCC5)cc1	i
O=C(Nc1ccccc1C(=O)Nc1ccc([N+](=O)[O-])cc1)c1ccccc1	i
O=C(c1ccc(F)cc1)N1CCN(Cc2ccc([N+](=O)[O-])cc2)CC1	i
O=C(c1ccc(CN2CCOCC2)cc1)N1CCN(c2ccc(F)cc2)CC1	i
COc1cccc(OC)c1C(=O)Nc1c(C(C)C)cccc1C(C)C	i
COc1ccc(CN2CCN(c3ncnc4sc5c(c34)CCCC5)CC2)cc1	+
Cc1cccc(Cn2c(C(C)O)nc3ccccc32)c1 (stereo not given)	i
CC(C)NS(=O)(=O)c1cccc2cccnc12	i
COc1cccc(N2CCN(Cc3ccco3)CC2)c1	i
COCCCN1C(=O)c2ccc(C(=O)Nc3cc(Cl)ccc3OC)cc2C1=O	i
CCCCOc1ccc(-c2nc(N)n[nH]2)cc1	i
COc1cc(CNCc2ccc(Br)cc2)cc(OC)c1OC	i
Cc1ccccc1OCCCCN1CCOCC1	+
Cc1cc(C)c(C)c(OCCCCN2CCOCC2)c1	+
Cc1ccccc1C(=O)Nc1cccc(NC(=O)c2ccc(C)c([N+](=O)[O-])c2)c1	i
O=C(Nc1nnc(-c2cccnc2)s1)C1CCCCC1	i
Cc1cc(C)c(OCCCCN2CCNCC2)c(C)c1	+
COc1cccc(OC)c1C(=O)Nc1ccc(C)cc1Br	i
Cc1cc(C)c(O)c(NC(=O)c2ccc3c(c2)OCCO3)c1	i
CCC(CC)C(=O)Nc1ccc(C(=O)Nc2nccs2)cc1	+
O=C(CSc1nnc(Cc2ccccc2)o1)c1ccc(Br)cc1	i
Cc1ccc(C)c(N2CCN(Cc3ccc(C)s3)CC2)c1	i
O=C(Nc1ccc(Cl)cc1F)c1ccc2c(c1)OCO2	i
SMILES	Algae TAG accum
C1CCCN(C2CCN(C3CC4CCC3C4)CC2)CC1 (stereo not given)	i
CN(Cc1ccccc1)C(=O)CN(c1ccc([N+](=O)[O-])cc1)S(=O)(=O)c1ccccc1	i
O=C(CSc1ccccc1C(=O)O)c1ccc(F)cc1	i
CCCCN(CC)C(=O)c1cc(-c2ccccc2)nc2ccccc12	i
Oc1ccc(Br)cc1CN1CCN(CC2CC3C=CC2C3)CC1 (stereo not given)	+
COc1ccccc1Cn1c(C(C)O)nc2ccccc21 (stereo not given)	+
O=C(Cc1ccc(Cl)cc1)Nc1ccc(N2CCN(C(=O)c3ccccc3)CC2)cc1	i
CN1CCN(CCCOc2ccc(C(C)(C)c3ccccc3)cc2)CC1	i
O=C1C2C3C=CC(C4CC34)C2C(=O)N1C12CC3CC(CC(C3)C1)C2 (stereo not given)	i
Cc1ccc(OCC(O)CN2CCN(c3ccccc3)CC2)c(C)c1 (stereo not given)	i
Oc1[nH]c2ccccc2c1C(=C1N=c2ccccc2=N1)c1ccccc1	i
C1=CC2CC1CC2CN1CCOCC1 (stereo not given)	i
Fc1ccc(N2CCN(Cc3ccsc3)CC2)cc1	+
CCC(Oc1ccccc1)C(=O)Nc1cccc(C)c1C (stereo not given)	i
O=C(CSc1nc(-c2ccccc2)cc(=O)[nH]1)N1CCCc2ccccc21	i
CN1CCN(CCCOc2ccc(OCc3ccccc3)cc2)CC1	i
O=C(Nc1cccc2c1CCCC2)C(Cl)Cl	i
CCOc1ccc(N(C(C)C(N)=O)S(C)(=O)=O)cc1 (stereo not given)	i
O=C(c1ccccc1)c1ccc(OCCCCn2ccnc2)cc1	+
Cc1ccccc1CN1CCN(C(=O)c2ccc([N+](=O)[O-])cc2)CC1	i
COc1cccc(N2CCN(Cc3ccsc3)CC2)c1	+
CN1CCN(CCOCCOc2ccc(Cl)cc2C(C)(C)C)CC1	i
CS(=O)(=O)N(CC(=O)O)c1cccc(Br)c1	i
C=CCc1ccccc1OCC(O)CN1C(C)CCCC1C (stereo not given)	i
Cc1cc(Cl)c(OCCCN2CCN(C)CC2)c(Br)c1	i
SMILES	Algae TAG accum
O=C(Nc1ccccc1C(=O)NCc1ccccc1)c1ccc([N+](=O)[O-])cc1	+
O=C(COc1ccc(Br)cc1Cl)Nc1ccccc1F	i
CCC(C)N1CCN(CC2CC3C=CC2C3)CC1 (stereo not given)	i
Cc1ccc(-c2csc(/C(C#N)=C/Nc3ccc([N+](=O)[O-])cc3)n2)cc1	i
Cc1ccc2nc(NC(=O)C3CC3)sc2c1	+
Cc1cc(C(C)(C)C)ccc1OCCOCCN1CCN(C)CC1	+
c1coc(CN2CCN(Cc3ccncc3)CC2)c1	i
CN(C)S(=O)(=O)c1ccc(C(=O)NC2CCCCCCC2)cc1	i
COc1ccc(NC(=O)/C(=C\c2ccccc2)NC(=O)c2ccc(Br)o2)cc1	i
CN1CCN(CCOCCOc2ccccc2-c2ccccc2)CC1	i
Cc1cccc(OCCN2CCOCC2)c1C	i
COc1ccc(-c2nc3s/c(=C4\C(=O)N(C)c5ccccc54)c(=O)n3n2)cc1	i
CC(=O)Nc1cccc(NC(=O)CC(c2ccccc2)c2ccccc2)c1	i
O=[N+]([O-])c1ccccc1S(=O)(=O)N1CCN(Cc2ccccn2)CC1	i
Cc1ccc(C)c(N2CCN(C3CCCCCC3)CC2)c1	+
CN(CCc1ccccn1)Cc1ccccc1[N+](=O)[O-]	i
C/C(=C\c1ccccc1)CN1CCN(C)CC1	+
Cc1ccccc1C(=O)Nc1ccccc1C(=O)NCc1ccccc1	i
Cc1cccc(OCCCC(=O)Nc2ccccc2[N+](=O)[O-])c1	i
